According to PubChem BioAssay (EPA / NIEHS):
The source made the active and inactive calls. How the source made its calls: active means hit-call score of the fitted dose curve at least 0.9, where 1 is the maximum; inactive means score below 0.9.

What was measured:
[1] = read-out: Macrophage colony-stimulating factor (MCSF), CSF1 (gene 1435); test: BSK_hDFCGF_MCSF: BioMAP Diversity Plus: hDFCGF Assay for Macrophage colony-stimulating factor (MCSF) Biomarker Activity (AID 2283060); settings: primary human foreskin fibroblasts; actives raise or lower the signal
Procedure, shortened: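 M-CSF levels, determined by ELISA, are taken at 24 h after dosing human skin fibroblasts. Responses in either direction are fitted with DMSO serving as the baseline.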

[2] = BSK_hDFCGF_SRB: Viability Assessment in the BioMAP Diversity Plus: hDFCGF Assay (AID 2283061); settings: primary human foreskin fibroblasts;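 further: cells exposed to compound for 24 h before the read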
Procedure, shortened: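 Cells were dosed with test chemical, cultured 24 h, fixed with 10% TCA, then stained with 0.1% SRB and read at 560 nm. The fibroblasts were human foreskin primary cells, and DMSO served as baseline.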

[3] = read-out: Monokine induced gamma interferon (MIG), CXCL9 (gene 4283); test: BSK_hDFCGF_MIG: BioMAP Diversity Plus: hDFCGF Assay for Monokine induced gamma interferon (MIG) Biomarker Activity (AID 2283063); settings: primary human foreskin fibroblasts; actives raise or lower the signal
Procedure, shortened: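 MIG signal, determined by ELISA, reflects 24 h chemical exposure of human skin primary fibroblasts. DMSO serves as negative control and baseline.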

[4] = read-out: Vascular cell adhesion molecule 1 (VCAM1), VCAM1 (gene 7412); test: BSK_hDFCGF_VCAM1: BioMAP Diversity Plus: hDFCGF Assay for Vascular cell adhesion molecule 1 (VCAM1) Biomarker Activity (AID 2283065); settings: primary human foreskin fibroblasts; actives raise or lower the signal;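 on AC50: VCAM-1 protein level quantified by ELISA after 24 h chemical exposure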
Procedure, shortened: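 Cells are dosed, cultured for 24 h, then VCAM-1 is quantified by ELISA; signal increases and decreases are both fitted relative to DMSO.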

[5] = read-out: Plasminogen activator inhibitor-1 (PAI1), SERPINE1 (gene 5054); test: BSK_hDFCGF_PAI1: BioMAP Diversity Plus: hDFCGF Assay for Plasminogen activator inhibitor-1 (PAI1) Biomarker Activity (AID 2283066); settings: primary human foreskin fibroblasts; actives raise or lower the signal
Procedure, shortened: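 Human foreskin fibroblast primary cells, 24 h chemical exposure; PAI-1 measured by ELISA. Bidirectional fitting relative to DMSO; parallel cultures stained with SRB for total protein to flag overt cytotoxicity.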

[6] = read-out: Intercellular Adhesion Molecule 1 (ICAM1), ICAM1 (gene 3383); test: BSK_KF3CT_ICAM1: BioMAP Diversity Plus: KF3CT Assay for Intercellular Adhesion Molecule 1 (ICAM1) Biomarker Activity (AID 2283067); settings: primary human keratinocytes with fibroblasts; actives raise or lower the signal
Procedure, shortened: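 Dose the keratinocyte/fibroblast co-culture, wait 24 h, measure ICAM-1 by ELISA, then fit increases or decreases against DMSO. Cytotoxicity is checked in parallel cultures by SRB total-protein staining.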

[7] = read-out: Interferon-gamma inducible Protein 10 (IP10), CXCL10 (gene 3627); test: BSK_KF3CT_IP10: BioMAP Diversity Plus: KF3CT Assay for Interferon-gamma inducible Protein 10 (IP10) Biomarker Activity (AID 2283068); settings: primary human keratinocytes with fibroblasts; actives raise or lower the signal
Procedure, shortened: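 In a primary skin co-culture of keratinocytes and fibroblasts, IP-10 is quantified by ELISA at 24 h after dosing. SRB staining of parallel wells monitors overt toxicity. Curves are fitted both directions against DMSO.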

[8] = BSK_KF3CT_SRB: Viability Assessment in the BioMAP Diversity Plus: KF3CT Assay (AID 2283069); settings: primary human keratinocytes with fibroblasts;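 further: fitted for both signal gain and loss against DMSO baseline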
Procedure, shortened: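 Keratinocytes co-cultured with foreskin fibroblasts (human primary); chemical added, 24 h; fix 10% TCA, stain 0.1% SRB, A560. Bidirectional fit vs DMSO.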

[9] = read-out: Interleukin-1 alpha (IL1a), IL1A (gene 3552); test: BSK_KF3CT_IL1a: BioMAP Diversity Plus: KF3CT Assay for Interleukin-1 alpha (IL1a) Biomarker Activity (AID 2283070); settings: primary human keratinocytes with fibroblasts; actives raise or lower the signal
Procedure, shortened: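 Chemicals were dosed onto co-cultured human keratinocytes and foreskin fibroblasts, IL-1a was quantified by ELISA at 24 h, and activity was fitted in both directions relative to DMSO controls.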

[10] = read-out: Transforming growth factor beta 1 (TGFb1), TGFB1 (gene 7040); test: BSK_KF3CT_TGFb1: BioMAP Diversity Plus: KF3CT Assay for Transforming growth factor beta 1 (TGFb1) Biomarker Activity (AID 2283072); settings: primary human keratinocytes with fibroblasts; actives raise or lower the signal
Procedure, shortened: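 Human keratinocyte/foreskin fibroblast co-culture; TGF-b1 measured by ELISA 24 h after dosing, fitted bidirectionally versus DMSO. Cytotoxicity checked in parallel cultures by total protein (SRB staining, 560 nm).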

[11] = read-out: C-C motif chemokine 2 (Homo sapiens) (UniProt P13500); test: BSK_KF3CT_MCP1: BioMAP Diversity Plus: KF3CT Assay for Monocyte Chemoattractant Protein 1 (MCP1/CCL2) Biomarker Activity (AID 2283073); settings: primary human keratinocytes with fibroblasts; actives raise or lower the signal
Procedure, shortened: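 Keratinocytes and foreskin fibroblasts were co-cultured, dosed with chemical, and sampled 24 h later. MCP-1 was quantified by ELISA, and the endpoint was analyzed with bidirectional fitting using DMSO as negative control.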

[12] = read-out: Matrix Metallopeptidase 9 (MMP9), MMP9 (gene 4318); test: BSK_KF3CT_MMP9: BioMAP Diversity Plus: KF3CT Assay for Matrix Metallopeptidase 9 (MMP9) Biomarker Activity (AID 2283074); settings: primary human keratinocytes with fibroblasts; actives raise or lower the signal;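 on AC50: MMP9 protein level quantified by ELISA in the co-culture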
Procedure, shortened: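 Human keratinocyte/foreskin fibroblast co-culture; compound added; 24 h; MMP-9 by ELISA; bidirectional fit vs DMSO baseline.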

[13] = read-out: urokinase plasminogen activator (uPA), PLAU (gene 5328); test: BSK_KF3CT_uPA: BioMAP Diversity Plus: KF3CT Assay for urokinase plasminogen activator (uPA) Biomarker Activity (AID 2283075); settings: primary human keratinocytes with fibroblasts; actives raise or lower the signal
Procedure, shortened: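 ELISA readout of uPA, analyzed for signal gain or loss relative to DMSO, from a human primary keratinocyte–foreskin fibroblast co-culture measured 24 h after chemical treatment.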

CD40, CD40 (gene 958) = test: BSK_LPS_CD40: BioMAP Diversity Plus: LPS Assay for CD40 Biomarker Activity (AID 2283076); settings: primary human HUVEC with PBMC; actives raise or lower the signal
Procedure, shortened: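 CD40 signal, measured by ELISA, is fitted in both directions relative to DMSO vehicle. The system is an LPS-driven human vascular primary co-culture of endothelial cells and PBMC, sampled 24 h after compound addition.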

[14] = read-out: E-selectin (Homo sapiens) (UniProt P16581); test: BSK_LPS_Eselectin: BioMAP Diversity Plus: LPS Assay for Eselectin Biomarker Activity (AID 2283077); settings: primary human HUVEC with PBMC; actives raise or lower the signal
Procedure, shortened: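 Signal of E-selectin, detected by ELISA, served as the endpoint; cells were umbilical vein endothelium with PBMC, read 24 h after treatment. DMSO defined baseline, and both increases and decreases were fitted.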

[15] = read-out: Interleukin-8 (IL8), CXCL8 (gene 3576); test: BSK_LPS_IL8: BioMAP Diversity Plus: LPS Assay for Interleukin-8 (IL8) Biomarker Activity (AID 2283078); settings: primary human HUVEC with PBMC; actives raise or lower the signal
Procedure, shortened: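 Endothelial cells and PBMC from human donors are co-cultured, treated with chemicals and LPS, then assayed for IL-8 by ELISA after 24 h. Parallel SRB staining (0.1% SRB after 10% TCA fixation, 560 nm) flags cytotoxicity.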

[16] = BSK_LPS_SRB: Viability Assessment in the BioMAP Diversity Plus: LPS Assay (AID 2283079); settings: primary human HUVEC with PBMC;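 further: total protein by sulforhodamine B absorbance as a cytotoxicity measure; measured one day after compound addition; fitted in both directions against DMSO so loss or gain of signal counts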
Procedure, shortened: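 Overt cytotoxicity was gauged by sulforhodamine B total-protein staining in a primary human vascular endothelial and mononuclear cell co-culture 24 h post-dosing. Activity was fitted in both directions relative to DMSO.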

[17] = read-out: TIMP metallopeptidase inhibitor 1 (TIMP1), TIMP1 (gene 7076); test: BSK_hDFCGF_TIMP1: BioMAP Diversity Plus: hDFCGF Assay for TIMP metallopeptidase inhibitor 1 (TIMP1) Biomarker Activity (AID 2283062); settings: primary human foreskin fibroblasts; actives raise or lower the signal
Procedure, shortened: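 Fibroblasts from human foreskin are treated with test chemical and harvested at 24 h. TIMP-1 is quantified by ELISA, and gain or loss of signal is scored against DMSO.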

[18] = read-out: Matrix Metallopeptidase 1 (MMP1), MMP1 (gene 4312); test: BSK_hDFCGF_MMP1: BioMAP Diversity Plus: hDFCGF Assay for Matrix Metallopeptidase 1 (MMP1) Biomarker Activity (AID 2283064); settings: primary human foreskin fibroblasts; actives raise or lower the signal
Procedure, shortened: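 hDFCGF primary fibroblasts (human foreskin); chemical added; 24 h; MMP1 by ELISA; bidirectional fit vs DMSO.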

[19] = read-out: TIMP metallopeptidase inhibitor 2 (TIMP2), TIMP2 (gene 7077); test: BSK_KF3CT_TIMP2: BioMAP Diversity Plus: KF3CT Assay for TIMP metallopeptidase inhibitor 2 (TIMP2) Biomarker Activity (AID 2283071); settings: primary human keratinocytes with fibroblasts; actives raise or lower the signal
Procedure, shortened: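 Co-culture of human primary keratinocytes and foreskin fibroblasts, measured 24 h after chemical dosing. TIMP-2 quantified by ELISA and fitted in both directions relative to DMSO. Cytotoxicity checked in parallel cultures by SRB total-protein staining.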

Measured: AC50

Chain of E-selectin (Homo sapiens) (P16581 whole entry, looked up): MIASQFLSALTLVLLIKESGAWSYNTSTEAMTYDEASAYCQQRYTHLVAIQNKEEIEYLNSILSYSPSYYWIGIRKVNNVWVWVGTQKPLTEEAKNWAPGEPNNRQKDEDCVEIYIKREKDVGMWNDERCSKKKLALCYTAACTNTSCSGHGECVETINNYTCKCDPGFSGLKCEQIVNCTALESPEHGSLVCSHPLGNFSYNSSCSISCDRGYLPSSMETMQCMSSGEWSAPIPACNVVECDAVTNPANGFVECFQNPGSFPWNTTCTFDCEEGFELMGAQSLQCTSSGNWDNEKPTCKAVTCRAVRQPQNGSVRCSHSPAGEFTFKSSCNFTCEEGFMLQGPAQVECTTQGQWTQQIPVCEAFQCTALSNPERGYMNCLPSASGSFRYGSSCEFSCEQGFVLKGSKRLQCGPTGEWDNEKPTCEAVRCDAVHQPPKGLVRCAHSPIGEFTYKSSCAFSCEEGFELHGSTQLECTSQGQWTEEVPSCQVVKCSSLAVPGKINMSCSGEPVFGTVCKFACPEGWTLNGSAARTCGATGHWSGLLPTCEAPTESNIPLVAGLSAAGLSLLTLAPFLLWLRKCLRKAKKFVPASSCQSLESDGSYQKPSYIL

COc1cc(-c2nc(NC(=O)c3cc4cc(C)cc(C)c4n3CC(=O)O)sc2CCC2CCCCC2)c(OC)cc1Cl
active: [1] 420 nM | [2] 771 nM | [3] 1620 nM | [4] 317 nM | [5] 442 nM | [6] 3230 nM | [7] 1550 nM | [8] 1640 nM | [9] 4260 nM | [10] 1680 nM | [11] 1380 nM | [12] 1680 nM | [13] 1890 nM | CD40, CD40 (gene 958) 3160 nM | [14] 8510 nM | [15] 12200 nM | [16] 4610 nM

Cc1c(C(=O)O)c(O)cc2c1C(=O)c1c(O)c([C@@H]3O[C@H](CO)[C@@H](O)[C@H](O)[C@H]3O)c(O)c(O)c1C2=O
active: CD40, CD40 (gene 958) 782 nM
not listed: [2] | [4] | [8]
inactive: all other assays above

Cc1cccc([N+](=O)[O-])c1C
not listed: [2] | [4] | [17] | [18] | [19]
inactive: all other assays above

CCCc1cc(=O)[nH]c(=S)[nH]1
not listed: [2] | [17] | [18]
inactive: all other assays above

OC[C@@H](O)[C@@H](O)[C@H](O)[C@H](O)CO
not listed: [2] | [4] | [8] | [17] | [19]
inactive: all other assays above

Cc1ccc(C)c(C)c1
not listed: [2] | [8] | [18]
inactive: all other assays above

CCOc1ccc2c(c1)C(C)=CC(C)(C)N2
active: [1] 6140 nM | [3] 16400 nM | [4] 3970 nM
not listed: [2] | [8] | [17] | [19]
inactive: all other assays above

CC1(C)NC(=O)NC1=O
not listed: [2] | [4] | [8] | [17] | [19]
inactive: all other assays above
